About 110 (0.058%) of roughly 190,000 compounds were called active. Roughly 2% stayed inconclusive and do not appear here.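 How the source made its calls: active means fluorescent GTP binding to Rab7 beads changed by at least 20 points from the 100% baseline, either direction, mostly lower; inconclusive means compound itself probably fluorescent, or too few beads counted; inactive means the rest.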 Shown is part of a subset that was picked to be rich in actives.
These molecules were tested on Rab7 GTPase wild type (dog), Bodipy-FL-GTP binding (assay: modulators of GTP binding to Rab7, primary screen, biochemical, wildtype, multiplex bead flow cytometry (AID 758;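 further: median green fluorescence of bound Bodipy-FL-GTP per Rab7 bead population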)). Settings: GST-Rab7 beads, fluorescent GTP binding, at 10 µM, actives lie on both sides, untreated = 100%, excess cold GTP = 0%.
`O=C(NNC(=O)C1C2CCC(C2)C1C(=O)O)c1ccc(Cl)cc1` (stereo unspecified) was tested, and the GTP binding activity (percent of control) was 103% (inactive).
With `CCCNC(=O)c1c(Cl)cnn1-c1ccc(C)cc1` the GTP binding activity (percent of control) was 96% (inactive).
With `S=C(Nc1ccc2c(c1)OCO2)N1CCCC1` the GTP binding activity (percent of control) was 104% (inactive).
For `O=C(Nc1cccnc1)c1cccc(S(=O)(=O)N2CCCC2)c1`, the GTP binding activity (percent of control) was 94% (inactive).
For `Oc1ccc(-c2nncn2-c2ccccc2)cc1`, the GTP binding activity (percent of control) was 99% (inactive).
In the case of `CCCCC(CC)CNC(=O)C(=O)C1C(=O)Nc2ccccc21` (stereo unspecified), the GTP binding activity (percent of control) is reported as 103% (inactive).
For `CCN(CC)CCCSc1nc2ccccc2s1`, the GTP binding activity (percent of control) was 104% (inactive).
`O=C(c1snnc1-c1ccccc1)N1CCOCC1` was tested, and the GTP binding activity (percent of control) was 100% (inactive).
For `C=CCN(CC=C)S(=O)(=O)c1ccc(C(=O)Nc2nc3c(s2)CCc2ccccc2-3)cc1`, the GTP binding activity (percent of control) was 27% (active).
For `Cc1ccc(C(=O)Cn2cccn2)cc1`, the GTP binding activity (percent of control) was 106% (inactive).
For `Cc1ccccc1NS(=O)(=O)CCCCC(Cl)(Cl)Cl`, the GTP binding activity (percent of control) was 96% (inactive).
With `Cc1ccc(Nc2c(F)c(F)c(F)c(F)c2C(=O)O)c(C)c1` the GTP binding activity (percent of control) was 121% [activator] (active).
`O=C(CN1CCCC1)N1CCN(c2ccccc2)CC1` was tested, and the GTP binding activity (percent of control) was 99% (inactive).
For `COc1ccc(NS(=O)(=O)c2cc(NC(=O)CC(=O)c3ccc([N+](=O)[O-])cc3)ccc2C)cc1`, the GTP binding activity (percent of control) was 106% (inactive).
In the case of `CCn1c(SCc2ccccc2)nc2c(c1=O)SCC2`, the GTP binding activity (percent of control) is reported as 94% (inactive).
`CCOC(=O)c1ccc(N2C(=O)CC(N3CCN(C(=O)c4ccccc4)CC3)C2=O)cc1` (stereo unspecified) was tested, and the GTP binding activity (percent of control) was 97% (inactive).
In the case of `CC(=O)c1cc(C#N)c(SCC(=O)Nc2nccs2)nc1C`, the GTP binding activity (percent of control) is reported as 96% (inactive).
With `COCCCNc1nc2c(-c3cccc(C(F)(F)F)c3)nnn2c2ccccc12` the GTP binding activity (percent of control) was 105% (inactive).
For `CN(CC(=O)Nc1ccccc1F)CC(=O)Nc1ccccc1Br`, the GTP binding activity (percent of control) was 105% (inactive).
With `CN(C)c1nc(N)nc(Cn2nnc(-c3ccc(C(F)(F)F)cc3)n2)n1` the GTP binding activity (percent of control) was 104% (inactive).
In the case of `CN(CCc1cnn(C)c1)Cc1cn(C)nc1-c1ccccc1F`, the GTP binding activity (percent of control) is reported as 100% (inactive).
For `O=C(C1CCN(C2CCN(Cc3ccc4cc(F)ccc4n3)CC2)CC1)N1CCCC1`, the GTP binding activity (percent of control) was 98% (inactive).
`COc1cc(OC)cc(-c2nnc(SCC(=O)Nc3ccc(C(=O)O)cc3)s2)c1` was tested, and the GTP binding activity (percent of control) was 93% (inactive).
In the case of `CC(C)(C)C(=O)NCCCNc1ccc([N+](=O)[O-])cc1`, the GTP binding activity (percent of control) is reported as 94% (inactive).
With `O=[N+]([O-])/C(N=Nc1ccccc1)=N\Nc1ccccc1` the GTP binding activity (percent of control) was 101% (inactive).
For `CN(C)C(=O)N1CCNCC1`, the GTP binding activity (percent of control) was 106% (inactive).
